Experiments:
Experiment in all cases: log2 ratio of Biotin-Ahx-Ub-VS probe labelling (fragment/DMSO); higher = less target engagement (more negative = stronger competition), active = hit call of the paper (q ≤ 0.05, log2 ratio ≤ -1)
Settings in all cases: compound concentration: 200 uM; treatment time: 3 h
[1] = molecular target: T1, USP19 (UniProt O94966)
T1 sequence (whole entry): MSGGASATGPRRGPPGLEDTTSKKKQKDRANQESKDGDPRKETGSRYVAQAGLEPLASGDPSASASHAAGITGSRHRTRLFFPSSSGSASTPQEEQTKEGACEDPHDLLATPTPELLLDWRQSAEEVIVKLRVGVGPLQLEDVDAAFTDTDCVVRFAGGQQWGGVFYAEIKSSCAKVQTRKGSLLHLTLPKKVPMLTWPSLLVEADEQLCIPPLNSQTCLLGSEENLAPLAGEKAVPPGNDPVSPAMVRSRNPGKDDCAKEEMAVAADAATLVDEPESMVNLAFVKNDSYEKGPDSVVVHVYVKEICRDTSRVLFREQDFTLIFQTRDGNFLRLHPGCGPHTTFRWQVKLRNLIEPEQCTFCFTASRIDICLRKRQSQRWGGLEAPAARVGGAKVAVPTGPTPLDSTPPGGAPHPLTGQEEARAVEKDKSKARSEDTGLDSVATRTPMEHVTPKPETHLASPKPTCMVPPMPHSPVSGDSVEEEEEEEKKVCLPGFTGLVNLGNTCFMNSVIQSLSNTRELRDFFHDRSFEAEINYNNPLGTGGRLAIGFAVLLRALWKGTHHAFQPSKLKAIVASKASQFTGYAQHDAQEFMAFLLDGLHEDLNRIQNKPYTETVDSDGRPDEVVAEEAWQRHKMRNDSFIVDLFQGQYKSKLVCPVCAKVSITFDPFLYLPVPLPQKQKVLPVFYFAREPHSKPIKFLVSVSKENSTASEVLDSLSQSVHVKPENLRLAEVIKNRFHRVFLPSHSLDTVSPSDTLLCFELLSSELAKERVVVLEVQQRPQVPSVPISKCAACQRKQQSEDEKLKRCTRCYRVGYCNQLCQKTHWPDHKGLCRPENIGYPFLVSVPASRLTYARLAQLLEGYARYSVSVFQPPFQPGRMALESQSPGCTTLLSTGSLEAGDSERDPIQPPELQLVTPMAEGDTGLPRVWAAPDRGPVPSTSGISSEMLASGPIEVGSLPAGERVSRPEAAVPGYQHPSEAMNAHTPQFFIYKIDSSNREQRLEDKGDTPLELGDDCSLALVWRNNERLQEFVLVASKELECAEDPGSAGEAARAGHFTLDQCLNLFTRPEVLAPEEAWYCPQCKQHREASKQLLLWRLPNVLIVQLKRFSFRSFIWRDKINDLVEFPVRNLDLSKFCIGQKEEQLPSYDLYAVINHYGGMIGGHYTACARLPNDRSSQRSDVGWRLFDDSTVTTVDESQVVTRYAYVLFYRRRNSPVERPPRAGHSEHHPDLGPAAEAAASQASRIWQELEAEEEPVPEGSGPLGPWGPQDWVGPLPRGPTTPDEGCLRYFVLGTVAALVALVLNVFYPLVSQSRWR
In short: (§1)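 The table lists average log2 ratios of fragment over vehicle, from an unpaired t-test on global-median-normalised Spectronaut label-free quantities. Proteins with ≥2 unique peptides were used. Samples were HEK293T lysate (495 µg) treated in triplicate with fragment at 200 µM or vehicle for 3 h, then with Biotin-Ahx-Ub-VS (0.5 µM final) for 1 h, with labelled DUBs NeutrAvidin-enriched and run by diaPASEF LC-MS/MS.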

[2] = molecular target: T2, USP22 (UniProt Q9UPT9)
T2 sequence (whole entry): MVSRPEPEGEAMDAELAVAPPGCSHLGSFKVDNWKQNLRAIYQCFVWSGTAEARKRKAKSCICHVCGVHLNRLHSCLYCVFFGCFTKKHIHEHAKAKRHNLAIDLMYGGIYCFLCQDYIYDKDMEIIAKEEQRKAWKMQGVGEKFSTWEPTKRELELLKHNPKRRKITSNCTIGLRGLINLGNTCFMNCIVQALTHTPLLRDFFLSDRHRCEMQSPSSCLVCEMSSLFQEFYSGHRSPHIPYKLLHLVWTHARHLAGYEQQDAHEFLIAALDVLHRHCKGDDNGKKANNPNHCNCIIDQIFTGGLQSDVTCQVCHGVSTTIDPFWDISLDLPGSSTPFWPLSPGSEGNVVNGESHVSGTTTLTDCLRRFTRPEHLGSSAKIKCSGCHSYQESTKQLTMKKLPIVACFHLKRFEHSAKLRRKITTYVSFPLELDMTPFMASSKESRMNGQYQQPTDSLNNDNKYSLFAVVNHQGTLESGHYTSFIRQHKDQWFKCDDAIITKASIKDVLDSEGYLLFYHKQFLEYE
In short: as §1

[3] = molecular target: USP24 (UniProt Q9UPU5)
USP24, sequence (Q9UPU5 whole entry): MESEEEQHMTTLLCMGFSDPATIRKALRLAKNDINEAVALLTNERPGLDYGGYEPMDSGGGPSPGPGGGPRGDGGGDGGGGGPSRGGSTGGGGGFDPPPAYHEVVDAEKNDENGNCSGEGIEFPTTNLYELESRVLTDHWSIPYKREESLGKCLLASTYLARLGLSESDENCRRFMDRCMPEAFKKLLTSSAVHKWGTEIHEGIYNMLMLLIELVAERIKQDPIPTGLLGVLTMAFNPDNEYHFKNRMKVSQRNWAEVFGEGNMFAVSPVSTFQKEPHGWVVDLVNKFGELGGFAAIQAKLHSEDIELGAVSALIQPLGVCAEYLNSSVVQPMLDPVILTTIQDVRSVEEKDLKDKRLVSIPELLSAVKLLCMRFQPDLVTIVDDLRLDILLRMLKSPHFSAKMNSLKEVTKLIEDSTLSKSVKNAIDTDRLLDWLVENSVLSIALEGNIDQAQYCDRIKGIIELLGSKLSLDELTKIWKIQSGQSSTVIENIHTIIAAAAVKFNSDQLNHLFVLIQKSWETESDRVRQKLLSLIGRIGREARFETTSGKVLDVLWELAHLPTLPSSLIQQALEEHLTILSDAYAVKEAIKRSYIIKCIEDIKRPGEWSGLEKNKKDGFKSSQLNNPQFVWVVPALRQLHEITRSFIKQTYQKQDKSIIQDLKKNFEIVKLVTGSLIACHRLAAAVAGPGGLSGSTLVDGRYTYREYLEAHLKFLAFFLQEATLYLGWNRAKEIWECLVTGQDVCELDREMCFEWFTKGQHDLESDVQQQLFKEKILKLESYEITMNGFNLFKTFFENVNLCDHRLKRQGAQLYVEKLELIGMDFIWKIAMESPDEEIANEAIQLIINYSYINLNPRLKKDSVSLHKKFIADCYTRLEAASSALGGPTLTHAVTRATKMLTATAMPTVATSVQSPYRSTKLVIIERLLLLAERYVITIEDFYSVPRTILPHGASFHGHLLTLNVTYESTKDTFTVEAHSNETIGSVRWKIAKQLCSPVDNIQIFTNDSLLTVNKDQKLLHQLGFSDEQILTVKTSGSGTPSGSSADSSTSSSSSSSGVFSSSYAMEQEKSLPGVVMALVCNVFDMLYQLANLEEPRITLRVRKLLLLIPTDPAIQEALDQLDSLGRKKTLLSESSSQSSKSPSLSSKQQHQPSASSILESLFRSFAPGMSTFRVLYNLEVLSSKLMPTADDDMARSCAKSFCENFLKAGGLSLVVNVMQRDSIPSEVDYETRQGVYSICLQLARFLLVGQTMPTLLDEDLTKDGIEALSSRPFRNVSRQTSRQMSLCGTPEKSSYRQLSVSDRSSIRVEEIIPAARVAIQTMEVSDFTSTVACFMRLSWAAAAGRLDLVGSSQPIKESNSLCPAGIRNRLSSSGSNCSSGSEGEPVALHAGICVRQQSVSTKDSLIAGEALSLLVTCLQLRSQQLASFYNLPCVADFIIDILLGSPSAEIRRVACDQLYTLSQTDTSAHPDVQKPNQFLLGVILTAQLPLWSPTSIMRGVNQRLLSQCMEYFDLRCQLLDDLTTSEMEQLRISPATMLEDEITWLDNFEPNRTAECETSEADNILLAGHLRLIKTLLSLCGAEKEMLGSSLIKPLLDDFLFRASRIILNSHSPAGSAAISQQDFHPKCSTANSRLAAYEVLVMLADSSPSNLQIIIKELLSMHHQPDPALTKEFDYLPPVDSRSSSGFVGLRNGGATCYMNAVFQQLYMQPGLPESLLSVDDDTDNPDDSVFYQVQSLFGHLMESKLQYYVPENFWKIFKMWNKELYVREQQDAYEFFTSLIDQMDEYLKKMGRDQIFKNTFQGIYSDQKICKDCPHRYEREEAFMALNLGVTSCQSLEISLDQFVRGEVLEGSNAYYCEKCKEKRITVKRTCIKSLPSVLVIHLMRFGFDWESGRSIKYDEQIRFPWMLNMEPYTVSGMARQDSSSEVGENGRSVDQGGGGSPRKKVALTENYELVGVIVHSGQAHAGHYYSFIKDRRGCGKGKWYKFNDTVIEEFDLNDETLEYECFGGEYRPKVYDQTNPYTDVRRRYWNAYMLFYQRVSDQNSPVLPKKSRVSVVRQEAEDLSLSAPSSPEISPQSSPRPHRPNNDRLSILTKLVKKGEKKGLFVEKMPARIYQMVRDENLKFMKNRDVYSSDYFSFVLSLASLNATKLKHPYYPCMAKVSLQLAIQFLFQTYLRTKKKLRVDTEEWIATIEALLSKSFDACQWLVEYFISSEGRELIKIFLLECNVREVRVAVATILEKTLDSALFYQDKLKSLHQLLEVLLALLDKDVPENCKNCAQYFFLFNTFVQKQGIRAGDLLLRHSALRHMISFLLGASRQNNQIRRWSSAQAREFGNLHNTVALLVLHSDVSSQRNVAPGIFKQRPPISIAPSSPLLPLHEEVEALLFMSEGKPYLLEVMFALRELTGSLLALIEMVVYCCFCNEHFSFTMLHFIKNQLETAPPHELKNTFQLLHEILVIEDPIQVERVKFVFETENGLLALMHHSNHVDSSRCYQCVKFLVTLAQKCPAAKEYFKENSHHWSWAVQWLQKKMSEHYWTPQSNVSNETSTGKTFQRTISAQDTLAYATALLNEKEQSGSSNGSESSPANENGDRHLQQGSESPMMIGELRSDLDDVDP
In short: as §1

[4] = molecular target: T3, USP25 (UniProt Q9UHP3)
T3 sequence (whole entry): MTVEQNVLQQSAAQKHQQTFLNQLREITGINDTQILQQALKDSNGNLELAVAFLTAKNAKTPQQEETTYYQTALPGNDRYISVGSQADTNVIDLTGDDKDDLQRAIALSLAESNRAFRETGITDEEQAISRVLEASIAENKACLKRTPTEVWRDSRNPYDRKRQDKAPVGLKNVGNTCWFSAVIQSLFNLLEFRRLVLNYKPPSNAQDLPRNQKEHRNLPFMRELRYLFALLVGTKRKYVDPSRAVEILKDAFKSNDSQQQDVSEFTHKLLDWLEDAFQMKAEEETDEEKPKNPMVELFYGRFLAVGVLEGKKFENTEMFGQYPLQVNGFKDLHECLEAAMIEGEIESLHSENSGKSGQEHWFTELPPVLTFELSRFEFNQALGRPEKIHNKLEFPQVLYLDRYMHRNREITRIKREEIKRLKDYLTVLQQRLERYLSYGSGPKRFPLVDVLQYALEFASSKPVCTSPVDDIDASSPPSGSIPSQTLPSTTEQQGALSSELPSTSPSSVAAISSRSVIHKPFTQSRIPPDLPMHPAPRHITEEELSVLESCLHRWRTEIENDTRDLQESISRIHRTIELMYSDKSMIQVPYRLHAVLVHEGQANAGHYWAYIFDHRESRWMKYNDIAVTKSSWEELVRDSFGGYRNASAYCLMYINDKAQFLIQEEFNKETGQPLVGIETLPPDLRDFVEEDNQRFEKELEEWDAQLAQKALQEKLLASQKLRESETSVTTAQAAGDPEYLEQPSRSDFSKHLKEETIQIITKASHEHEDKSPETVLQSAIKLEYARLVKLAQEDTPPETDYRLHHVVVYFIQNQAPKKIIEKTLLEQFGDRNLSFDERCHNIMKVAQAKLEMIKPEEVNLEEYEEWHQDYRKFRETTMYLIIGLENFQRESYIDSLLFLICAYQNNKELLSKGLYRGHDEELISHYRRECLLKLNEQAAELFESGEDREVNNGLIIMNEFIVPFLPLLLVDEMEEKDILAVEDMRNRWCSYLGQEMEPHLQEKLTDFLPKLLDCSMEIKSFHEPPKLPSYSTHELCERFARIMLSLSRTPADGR
In short: as §1

[5] = molecular target: T4, USP28 (UniProt Q96RU2)
T4 sequence (whole entry): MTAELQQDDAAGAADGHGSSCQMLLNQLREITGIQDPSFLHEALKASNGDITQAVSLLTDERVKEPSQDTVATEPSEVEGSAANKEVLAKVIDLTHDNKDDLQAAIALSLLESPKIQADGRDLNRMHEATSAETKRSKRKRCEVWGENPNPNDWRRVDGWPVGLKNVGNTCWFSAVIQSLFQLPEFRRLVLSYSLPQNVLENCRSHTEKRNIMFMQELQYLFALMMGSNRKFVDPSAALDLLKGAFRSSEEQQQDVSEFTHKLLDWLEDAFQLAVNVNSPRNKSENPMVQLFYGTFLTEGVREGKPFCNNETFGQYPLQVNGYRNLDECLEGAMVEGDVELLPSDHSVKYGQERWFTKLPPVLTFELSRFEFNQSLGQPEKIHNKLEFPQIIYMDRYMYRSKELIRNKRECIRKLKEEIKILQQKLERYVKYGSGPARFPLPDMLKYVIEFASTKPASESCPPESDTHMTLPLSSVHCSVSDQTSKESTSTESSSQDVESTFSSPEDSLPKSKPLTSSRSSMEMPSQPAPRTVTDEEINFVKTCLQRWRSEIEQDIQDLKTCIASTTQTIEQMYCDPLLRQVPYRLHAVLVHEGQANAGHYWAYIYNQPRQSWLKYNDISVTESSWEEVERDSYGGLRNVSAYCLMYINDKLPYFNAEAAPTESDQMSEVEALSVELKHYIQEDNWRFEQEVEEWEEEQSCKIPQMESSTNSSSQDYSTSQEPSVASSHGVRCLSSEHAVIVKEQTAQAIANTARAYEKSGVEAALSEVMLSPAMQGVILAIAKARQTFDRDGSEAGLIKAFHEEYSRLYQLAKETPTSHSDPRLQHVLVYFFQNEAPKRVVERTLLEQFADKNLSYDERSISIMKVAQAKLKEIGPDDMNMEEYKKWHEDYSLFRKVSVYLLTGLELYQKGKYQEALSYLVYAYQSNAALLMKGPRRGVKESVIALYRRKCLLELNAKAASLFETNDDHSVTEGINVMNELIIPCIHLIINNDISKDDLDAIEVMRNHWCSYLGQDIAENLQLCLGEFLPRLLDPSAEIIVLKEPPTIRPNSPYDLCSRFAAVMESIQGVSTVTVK
In short: as §1

Measured: log2 ratio of Biotin-Ahx-Ub-VS probe labelling

Cc1ccc(CC(NC(=O)CCl)c2ccccn2)cc1.Cl (stereo not given)
inactive: [1] 0.168 | [2] -0.153 | [3] -0.13 | [4] -0.098 | [5] -0.126
